Laboratory results taken from the supplement of paper PMC11732987, “Enantioselective OTUD7B fragment discovery through chemoproteomics screening and high-throughput optimisation” (Communications Chemistry, 2025).

Key:
Assay in all cases: log2 ratio of Biotin-Ahx-Ub-VS probe labelling (fragment/DMSO); higher = less target engagement (more negative = stronger competition), active = hit call of the paper (q ≤ 0.05, log2 ratio ≤ -1)
Settings in all cases: compound concentration: 200 uM; treatment time: 3 h
USP19 = target: T1, USP19 (UniProt O94966)
T1 sequence (whole entry): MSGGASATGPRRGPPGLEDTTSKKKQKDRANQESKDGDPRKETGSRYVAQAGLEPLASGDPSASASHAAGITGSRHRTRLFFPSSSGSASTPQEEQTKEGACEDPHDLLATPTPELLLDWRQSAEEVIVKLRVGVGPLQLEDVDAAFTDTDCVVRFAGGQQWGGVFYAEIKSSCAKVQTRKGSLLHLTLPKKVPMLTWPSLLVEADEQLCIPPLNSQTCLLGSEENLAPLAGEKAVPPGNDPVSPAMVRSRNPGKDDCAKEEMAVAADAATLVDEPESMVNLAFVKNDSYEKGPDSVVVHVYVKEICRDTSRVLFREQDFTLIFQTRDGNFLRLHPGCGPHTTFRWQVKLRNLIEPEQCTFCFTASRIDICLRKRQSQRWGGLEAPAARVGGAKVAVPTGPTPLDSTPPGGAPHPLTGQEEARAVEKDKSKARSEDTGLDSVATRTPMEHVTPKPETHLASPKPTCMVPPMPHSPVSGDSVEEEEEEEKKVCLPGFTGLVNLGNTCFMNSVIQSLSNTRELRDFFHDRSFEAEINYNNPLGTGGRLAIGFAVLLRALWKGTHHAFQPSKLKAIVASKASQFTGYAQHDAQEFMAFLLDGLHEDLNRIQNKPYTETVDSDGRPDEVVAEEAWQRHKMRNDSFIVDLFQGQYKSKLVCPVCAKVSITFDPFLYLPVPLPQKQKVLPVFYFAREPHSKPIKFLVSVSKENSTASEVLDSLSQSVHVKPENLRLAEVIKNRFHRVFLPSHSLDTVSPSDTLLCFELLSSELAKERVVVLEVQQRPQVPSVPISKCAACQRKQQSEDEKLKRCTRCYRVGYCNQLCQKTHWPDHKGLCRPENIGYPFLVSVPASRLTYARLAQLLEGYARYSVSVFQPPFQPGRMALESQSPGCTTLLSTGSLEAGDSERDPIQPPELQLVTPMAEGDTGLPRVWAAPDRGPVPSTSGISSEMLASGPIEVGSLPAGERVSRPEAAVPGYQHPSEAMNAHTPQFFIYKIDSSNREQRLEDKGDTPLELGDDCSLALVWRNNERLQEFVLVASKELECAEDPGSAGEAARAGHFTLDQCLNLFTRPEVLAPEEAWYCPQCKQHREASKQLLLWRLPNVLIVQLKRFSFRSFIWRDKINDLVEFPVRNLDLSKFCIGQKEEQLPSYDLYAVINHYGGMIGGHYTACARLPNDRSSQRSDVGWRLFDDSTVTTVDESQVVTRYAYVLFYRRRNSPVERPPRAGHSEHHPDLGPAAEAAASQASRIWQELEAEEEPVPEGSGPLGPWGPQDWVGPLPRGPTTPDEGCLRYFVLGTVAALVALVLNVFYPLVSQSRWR
In short: (§1)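 The table lists average log2 ratios of fragment over vehicle, from an unpaired t-test on global-median-normalised Spectronaut label-free quantities. Proteins with ≥2 unique peptides were used. Samples were HEK293T lysate (495 µg) treated in triplicate with fragment at 200 µM or vehicle for 3 h, then with Biotin-Ahx-Ub-VS (0.5 µM final) for 1 h, with labelled DUBs NeutrAvidin-enriched and run by diaPASEF LC-MS/MS.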

USP22 = target: T2, USP22 (UniProt Q9UPT9)
T2 sequence (whole entry): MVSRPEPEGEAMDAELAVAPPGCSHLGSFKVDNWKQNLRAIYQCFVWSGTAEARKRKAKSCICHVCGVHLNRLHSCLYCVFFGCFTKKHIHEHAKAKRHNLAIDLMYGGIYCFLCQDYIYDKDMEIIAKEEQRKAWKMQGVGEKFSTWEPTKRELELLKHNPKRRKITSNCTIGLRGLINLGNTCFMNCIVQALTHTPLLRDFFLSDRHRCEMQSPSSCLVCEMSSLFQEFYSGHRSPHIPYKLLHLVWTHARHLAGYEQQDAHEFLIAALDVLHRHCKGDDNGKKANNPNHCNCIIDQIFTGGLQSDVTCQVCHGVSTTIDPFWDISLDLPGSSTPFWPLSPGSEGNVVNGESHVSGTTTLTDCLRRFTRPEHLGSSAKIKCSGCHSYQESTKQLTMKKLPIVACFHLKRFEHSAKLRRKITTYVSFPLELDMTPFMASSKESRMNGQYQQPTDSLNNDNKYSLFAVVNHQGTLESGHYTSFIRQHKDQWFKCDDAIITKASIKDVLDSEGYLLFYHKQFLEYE
In short: as §1

USP24 = USP24 (UniProt Q9UPU5)
In short: as §1

USP25 = target: T3, USP25 (UniProt Q9UHP3)
T3 sequence (whole entry): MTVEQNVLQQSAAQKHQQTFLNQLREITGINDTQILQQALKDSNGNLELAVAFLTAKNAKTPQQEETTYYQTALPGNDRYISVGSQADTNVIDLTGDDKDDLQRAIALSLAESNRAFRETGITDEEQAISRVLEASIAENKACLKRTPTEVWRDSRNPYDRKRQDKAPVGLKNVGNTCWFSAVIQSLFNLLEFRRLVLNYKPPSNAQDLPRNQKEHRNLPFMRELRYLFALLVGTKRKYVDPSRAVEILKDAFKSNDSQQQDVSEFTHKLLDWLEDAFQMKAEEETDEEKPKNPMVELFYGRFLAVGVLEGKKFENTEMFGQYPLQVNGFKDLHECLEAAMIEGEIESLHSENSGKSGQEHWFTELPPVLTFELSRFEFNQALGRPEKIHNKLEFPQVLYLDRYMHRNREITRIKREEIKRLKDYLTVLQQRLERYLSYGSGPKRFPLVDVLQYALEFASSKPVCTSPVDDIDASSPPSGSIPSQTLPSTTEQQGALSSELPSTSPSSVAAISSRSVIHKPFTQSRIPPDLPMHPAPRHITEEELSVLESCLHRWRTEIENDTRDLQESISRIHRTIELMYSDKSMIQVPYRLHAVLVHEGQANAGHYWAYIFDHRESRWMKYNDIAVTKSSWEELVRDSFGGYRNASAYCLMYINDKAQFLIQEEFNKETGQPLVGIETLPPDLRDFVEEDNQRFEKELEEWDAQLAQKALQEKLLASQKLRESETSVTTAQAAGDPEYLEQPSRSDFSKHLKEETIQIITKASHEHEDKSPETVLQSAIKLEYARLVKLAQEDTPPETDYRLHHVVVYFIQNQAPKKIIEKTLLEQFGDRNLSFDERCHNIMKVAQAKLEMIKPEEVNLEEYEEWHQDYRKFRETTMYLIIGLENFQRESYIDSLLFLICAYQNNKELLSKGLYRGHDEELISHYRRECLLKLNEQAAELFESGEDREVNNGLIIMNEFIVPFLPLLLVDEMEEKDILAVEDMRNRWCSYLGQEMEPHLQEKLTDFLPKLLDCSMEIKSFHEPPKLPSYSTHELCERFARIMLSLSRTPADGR
In short: as §1

USP28 = target: T4, USP28 (UniProt Q96RU2)
T4 sequence (whole entry): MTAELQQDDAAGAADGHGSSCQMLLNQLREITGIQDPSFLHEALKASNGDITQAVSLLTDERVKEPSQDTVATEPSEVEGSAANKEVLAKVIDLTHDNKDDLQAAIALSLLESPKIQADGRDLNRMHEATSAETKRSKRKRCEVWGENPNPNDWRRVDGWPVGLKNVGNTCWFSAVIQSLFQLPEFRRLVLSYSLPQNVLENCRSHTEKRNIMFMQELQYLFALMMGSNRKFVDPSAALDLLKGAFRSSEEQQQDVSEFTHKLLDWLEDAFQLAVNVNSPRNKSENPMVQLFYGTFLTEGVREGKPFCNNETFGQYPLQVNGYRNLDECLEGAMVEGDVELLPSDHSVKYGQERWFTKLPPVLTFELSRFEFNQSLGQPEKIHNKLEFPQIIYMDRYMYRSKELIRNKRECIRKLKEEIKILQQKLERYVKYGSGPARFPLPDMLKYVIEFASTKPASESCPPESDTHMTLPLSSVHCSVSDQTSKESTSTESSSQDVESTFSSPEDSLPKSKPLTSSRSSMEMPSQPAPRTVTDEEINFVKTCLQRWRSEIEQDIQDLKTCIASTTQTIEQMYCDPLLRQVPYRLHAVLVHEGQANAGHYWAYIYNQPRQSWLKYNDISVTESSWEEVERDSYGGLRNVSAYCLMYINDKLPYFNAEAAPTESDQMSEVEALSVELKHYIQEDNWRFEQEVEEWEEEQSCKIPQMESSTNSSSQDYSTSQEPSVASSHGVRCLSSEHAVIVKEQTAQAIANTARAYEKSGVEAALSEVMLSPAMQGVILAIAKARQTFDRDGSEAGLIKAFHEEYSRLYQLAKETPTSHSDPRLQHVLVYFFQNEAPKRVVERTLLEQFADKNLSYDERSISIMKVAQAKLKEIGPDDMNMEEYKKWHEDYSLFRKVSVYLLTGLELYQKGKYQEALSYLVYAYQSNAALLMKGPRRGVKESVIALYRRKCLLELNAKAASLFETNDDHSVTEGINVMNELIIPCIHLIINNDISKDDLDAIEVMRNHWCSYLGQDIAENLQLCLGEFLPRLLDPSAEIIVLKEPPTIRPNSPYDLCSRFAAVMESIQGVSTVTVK
In short: as §1

Measured: log2 ratio of Biotin-Ahx-Ub-VS probe labelling

Chain of USP24 (Q9UPU5 whole entry): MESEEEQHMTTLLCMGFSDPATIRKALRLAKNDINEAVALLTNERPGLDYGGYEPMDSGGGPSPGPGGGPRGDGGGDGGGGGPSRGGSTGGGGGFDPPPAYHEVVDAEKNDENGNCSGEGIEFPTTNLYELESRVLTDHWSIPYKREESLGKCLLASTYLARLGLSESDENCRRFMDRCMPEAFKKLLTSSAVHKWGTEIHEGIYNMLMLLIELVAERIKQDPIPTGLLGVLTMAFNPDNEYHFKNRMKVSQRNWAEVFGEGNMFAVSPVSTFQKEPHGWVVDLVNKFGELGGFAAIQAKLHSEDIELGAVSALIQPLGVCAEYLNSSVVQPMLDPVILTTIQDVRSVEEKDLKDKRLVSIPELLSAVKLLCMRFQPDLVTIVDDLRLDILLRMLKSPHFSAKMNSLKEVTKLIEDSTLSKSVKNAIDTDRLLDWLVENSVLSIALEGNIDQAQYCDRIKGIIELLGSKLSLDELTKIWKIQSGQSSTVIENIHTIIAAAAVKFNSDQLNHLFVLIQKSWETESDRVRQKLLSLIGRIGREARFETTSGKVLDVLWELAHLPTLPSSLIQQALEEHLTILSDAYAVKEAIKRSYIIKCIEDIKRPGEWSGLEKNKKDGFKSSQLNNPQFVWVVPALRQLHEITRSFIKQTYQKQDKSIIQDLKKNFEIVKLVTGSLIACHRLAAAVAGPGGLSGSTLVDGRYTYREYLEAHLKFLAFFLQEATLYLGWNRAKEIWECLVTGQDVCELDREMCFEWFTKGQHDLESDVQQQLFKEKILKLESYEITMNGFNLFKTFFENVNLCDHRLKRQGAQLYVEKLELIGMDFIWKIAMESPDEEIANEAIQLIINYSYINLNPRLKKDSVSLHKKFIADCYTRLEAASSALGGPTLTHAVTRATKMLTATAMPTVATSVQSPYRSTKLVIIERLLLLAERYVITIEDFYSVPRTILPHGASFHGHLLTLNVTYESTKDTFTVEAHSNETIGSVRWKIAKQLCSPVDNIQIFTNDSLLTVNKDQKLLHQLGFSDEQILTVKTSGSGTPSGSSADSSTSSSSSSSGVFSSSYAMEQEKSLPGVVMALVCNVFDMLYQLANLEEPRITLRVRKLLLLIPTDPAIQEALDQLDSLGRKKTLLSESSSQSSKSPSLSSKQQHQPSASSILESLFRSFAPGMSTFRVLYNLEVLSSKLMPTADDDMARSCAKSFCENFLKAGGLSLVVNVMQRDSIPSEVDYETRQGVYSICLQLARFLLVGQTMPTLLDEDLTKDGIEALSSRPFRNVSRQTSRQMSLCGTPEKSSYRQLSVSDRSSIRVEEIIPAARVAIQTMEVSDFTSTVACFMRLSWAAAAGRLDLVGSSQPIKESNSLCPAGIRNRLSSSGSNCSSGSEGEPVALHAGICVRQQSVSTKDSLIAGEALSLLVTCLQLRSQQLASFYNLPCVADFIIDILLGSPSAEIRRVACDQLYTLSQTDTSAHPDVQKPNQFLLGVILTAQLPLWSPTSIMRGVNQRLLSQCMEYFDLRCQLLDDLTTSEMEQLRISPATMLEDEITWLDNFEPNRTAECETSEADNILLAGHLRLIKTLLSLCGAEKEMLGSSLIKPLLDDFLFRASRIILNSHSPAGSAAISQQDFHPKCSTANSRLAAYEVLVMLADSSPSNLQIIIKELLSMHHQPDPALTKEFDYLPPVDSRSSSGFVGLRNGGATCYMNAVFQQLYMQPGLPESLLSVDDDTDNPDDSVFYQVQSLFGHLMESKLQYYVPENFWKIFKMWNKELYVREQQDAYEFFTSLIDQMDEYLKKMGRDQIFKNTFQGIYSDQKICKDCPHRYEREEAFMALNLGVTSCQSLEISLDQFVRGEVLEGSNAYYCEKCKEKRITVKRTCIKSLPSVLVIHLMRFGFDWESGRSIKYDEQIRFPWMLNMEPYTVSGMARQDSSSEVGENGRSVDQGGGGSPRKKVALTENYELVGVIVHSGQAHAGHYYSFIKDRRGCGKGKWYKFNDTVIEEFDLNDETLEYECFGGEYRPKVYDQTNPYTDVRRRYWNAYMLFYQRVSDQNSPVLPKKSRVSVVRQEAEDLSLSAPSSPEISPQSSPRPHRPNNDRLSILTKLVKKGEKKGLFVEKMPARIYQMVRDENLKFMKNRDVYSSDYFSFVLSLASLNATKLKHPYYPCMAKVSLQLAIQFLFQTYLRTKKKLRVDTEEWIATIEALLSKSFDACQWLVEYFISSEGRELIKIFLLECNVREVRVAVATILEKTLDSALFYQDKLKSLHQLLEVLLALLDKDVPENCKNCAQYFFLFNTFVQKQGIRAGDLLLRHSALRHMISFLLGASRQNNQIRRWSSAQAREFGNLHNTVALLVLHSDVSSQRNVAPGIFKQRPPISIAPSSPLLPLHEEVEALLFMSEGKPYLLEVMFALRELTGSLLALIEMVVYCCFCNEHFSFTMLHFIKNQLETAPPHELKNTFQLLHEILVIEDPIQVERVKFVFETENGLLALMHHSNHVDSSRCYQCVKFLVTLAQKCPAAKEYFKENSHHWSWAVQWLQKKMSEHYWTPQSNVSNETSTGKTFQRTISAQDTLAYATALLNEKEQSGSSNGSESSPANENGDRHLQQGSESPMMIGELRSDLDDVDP

O=C(CCl)N(C1=CCCCC1)C1CC1
inactive: USP19 -0.0989 | USP22 -0.481 | USP24 -0.573 | USP25 -0.226 | USP28 -0.185
